Records with an inconclusive call do not appear. Calls of active or inactive are those of the source. Calls follow the shape of the dose curve; as a rule, active = well fitted curve in the direction sought with a large enough effect; inconclusive = small, poorly fitted or top-dose-only effect, or another doubt; inactive = no such curve, though single readings can be large; an effect the other way counts as inactive or inconclusive.
Target: Cytochrome P450 3A4 (Homo sapiens) (UniProt P08684)
Test: qHTS Assay for Activators of Cytochrome P450 3A4 (AID 885); also: nearly all actives have a fitted effect of over 65% in size
Settings: recombinant CYP3A4, Luciferin-PPXE luminescence, 60 min; series mostly up to 57.1 µM; activity change, positive = activation: at the top concentration
Method in brief: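 Using 20nM recombinant human CYP3A4 in potassium phosphate (200mM), substrate Luciferin-PPXE at 25uM, luminescent luciferin detection followed a 60-min RT NADPH reaction; data scaled to 57 uM ketoconazole.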

Sequence of Cytochrome P450 3A4 (Homo sapiens) (P08684 whole entry, looked up): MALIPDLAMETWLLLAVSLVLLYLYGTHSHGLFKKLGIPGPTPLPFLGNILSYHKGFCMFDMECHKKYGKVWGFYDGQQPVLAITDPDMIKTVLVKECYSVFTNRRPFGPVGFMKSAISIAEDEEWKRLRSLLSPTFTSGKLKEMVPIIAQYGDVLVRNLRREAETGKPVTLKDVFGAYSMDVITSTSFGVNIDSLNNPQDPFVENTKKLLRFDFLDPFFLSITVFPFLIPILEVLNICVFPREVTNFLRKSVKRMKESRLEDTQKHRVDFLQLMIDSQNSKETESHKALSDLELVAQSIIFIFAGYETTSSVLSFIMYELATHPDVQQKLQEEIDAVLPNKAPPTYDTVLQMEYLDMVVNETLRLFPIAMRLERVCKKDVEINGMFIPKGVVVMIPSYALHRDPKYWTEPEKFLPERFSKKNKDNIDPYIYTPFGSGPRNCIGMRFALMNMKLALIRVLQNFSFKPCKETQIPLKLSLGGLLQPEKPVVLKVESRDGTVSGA

Row | Structure (SMILES) | activity change, positive = activation
1 | CC(=O)Oc1c2c(c3c(c1CC=C(C)C)O[C@@]14C(=CC5CC1C(C)(C)OC4(C/C=C(\C)C(=O)O)C5=O)C3=O)OC(C)(CCC=C(C)C)C=C2 (stereo partly drawn) | -71.1% (inactive)
2 | COc1cc(C)c2c(=O)cc(-c3ccccc3)oc2c1 | -88.8% (inactive)
3 | COc1ccc(C2OCC3(COC(C)=O)C(C)C=C(C)C2C3C)cc1 (stereo not drawn) | -54.2% (inactive)

Target: Rap guanine nucleotide exchange factor 3 (Homo sapiens) (UniProt O95398)
Sequence (O95398 whole entry, looked up): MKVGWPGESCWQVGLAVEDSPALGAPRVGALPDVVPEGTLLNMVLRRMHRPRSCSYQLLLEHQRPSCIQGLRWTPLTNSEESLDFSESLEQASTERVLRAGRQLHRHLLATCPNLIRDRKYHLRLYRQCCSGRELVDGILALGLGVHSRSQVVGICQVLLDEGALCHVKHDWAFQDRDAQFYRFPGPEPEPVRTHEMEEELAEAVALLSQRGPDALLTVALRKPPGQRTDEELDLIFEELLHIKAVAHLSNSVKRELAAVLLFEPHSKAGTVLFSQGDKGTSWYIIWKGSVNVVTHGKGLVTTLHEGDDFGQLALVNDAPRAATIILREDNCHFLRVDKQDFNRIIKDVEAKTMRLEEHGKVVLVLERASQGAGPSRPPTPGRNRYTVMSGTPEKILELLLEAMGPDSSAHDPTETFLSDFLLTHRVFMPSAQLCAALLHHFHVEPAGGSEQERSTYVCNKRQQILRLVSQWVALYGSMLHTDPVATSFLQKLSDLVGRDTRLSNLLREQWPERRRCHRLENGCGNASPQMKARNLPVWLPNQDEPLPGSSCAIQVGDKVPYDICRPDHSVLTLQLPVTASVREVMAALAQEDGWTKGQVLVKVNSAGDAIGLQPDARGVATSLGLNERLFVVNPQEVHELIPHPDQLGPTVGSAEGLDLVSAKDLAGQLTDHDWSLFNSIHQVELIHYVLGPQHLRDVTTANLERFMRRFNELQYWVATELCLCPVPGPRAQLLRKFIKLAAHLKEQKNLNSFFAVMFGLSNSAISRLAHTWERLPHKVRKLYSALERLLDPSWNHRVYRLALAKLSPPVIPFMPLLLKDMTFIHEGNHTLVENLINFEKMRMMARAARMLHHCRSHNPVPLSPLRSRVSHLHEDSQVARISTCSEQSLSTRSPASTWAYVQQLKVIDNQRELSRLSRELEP
Test: Confirmatory qHTS for antagonist of cAMP-regulated guanine nucleotide exchange factor 3 (EPAC1) (AID 1645880); also: nearly all actives have a fitted effect of over 55% in size; also: potency is read from the fitted curve at half-maximal effect;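 as to activity, negative = inhibition: plate controls were DMSO only for no effect and full effect of the ATA control for full effect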
Settings: EPAC1 Rap1B-BODIPY-GDP exchange, fluorescence; activity, negative = inhibition: at 115 µM (top of the series)
Method in brief: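 Released BODIPY-GDP fluoresces less than Rap1-bound BODIPY-GDP; the signal is followed at 480/540 nm at 5-min intervals over 30 min, after 5 min at room temperature. Reactions contain 100 nM EPAC1, 250 nM RAP1B-BODIPY-GDP and 50 uM GDP; results are normalized to ATA and DMSO.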

Row | Structure (SMILES) | Potency | activity, negative = inhibition
4 | CCOc1cc(CNc2ccc(O)cc2)ccc1OCc1ccc(Cl)cc1 | 84.9 µM (active) | –
5 | COc1ccc(Br)cc1CN(C)CC(=O)Nc1c(Cl)cccc1Cl | – | -19.7% (inactive)
6 | O=C(CCn1c(=O)oc2ccccc21)N(Cc1ccccc1)c1ccccc1 | – | -24.2% (inactive)
7 | CCCCN(CCCC)c1ccc(/C=C/c2ccnc3ccccc23)cc1 | – | 5.83% (inactive)
8 | O=C1CCC(C(=O)Nc2ccccc2N2CCCC2)=NN1 | – | -19.1% (inactive)
9 | CN(C)c1ccc(/C=C/c2c3c(nc4ccccc24)CCCC3)cc1 | – | 31% (inactive)
10 | COc1ccc([N+](=O)[O-])cc1-c1nc2ccccc2nc1-c1ccccc1 | – | -30.5% (inactive)
11 | CN(C)c1ccc(/C=C/c2sc3ccccc3[n+]2CCCCBr)cc1 | – | 3.99% (inactive)
12 | Cc1onc(-c2ccc3c(c2)OCO3)c1-c1ccc2[nH]ccc2c1 | – | -5.38% (inactive)
13 | COCc1ccccc1C1=CC(=O)C[C@H](c2ccc(F)cc2)C1 | – | -23.5% (inactive)
14 | O=C(NCc1ccccc1F)c1ccc(CN2CC(=O)N3CCCCC3C2=O)cc1 (stereo not drawn) | – | -21.6% (inactive)
15 | O=C1CSC(c2ccc(Cl)cc2Cl)N1c1ccccn1 (stereo not drawn) | – | -10% (inactive)
16 | COc1ccc(C(=O)c2oc3ccccc3c2NC(=O)c2cc(=O)c3ccc(C)cc3o2)cc1Cl | – | -27.3% (inactive)
17 | Cc1ccccc1SCC(=O)Nc1cc(C(F)(F)F)ccc1N1CCOCC1 | – | -3.98% (inactive)
18 | Cc1ccc(CNc2cc(C)nc3nc(-c4ccc(C)cc4)nn23)cc1 | – | -9.81% (inactive)
19 | CC(=O)c1cccc(NC2c3ccccc3C(=O)N2Cc2ccc3c(c2)OCO3)c1 (stereo not drawn) | – | -25.9% (inactive)
20 | Nc1ncnc2c1nc(Sc1ccc(Cl)cc1)n2[C@@H]1O[C@@H]2COP(=O)(O)O[C@H]2[C@H]1O | 0.213 µM (active) | –
21 | OCCCCC#Cc1c(-c2ccsc2)sc2ccccc12 | – | -20.5% (inactive)
22 | CCOc1cc(-c2ccc(OC(=O)c3ccc(OC)cc3)c(OC)c2)cc(=O)c2c(C)oc(C)c12 | 75.7 µM (active) | –
23 | C=Nc1ccc(/C=C/c2ccnc3ccccc23)cc1 | – | 2.56% (inactive)

Row | Structure (SMILES) | Potency | activity, negative = inhibition
24 | COc1ccc(-c2nc3ccccc3n2Cc2ccccc2)cc1 | – | -58.9% (inactive)
25 | Cc1nc2c(C(=O)NCCc3ccccc3)c[nH]n2c(=O)c1Cc1ccc(F)cc1Cl | 84.9 µM (active) | –
26 | CCOc1ccccc1N1CCN(C(=O)c2cc3c(s2)CCC3)CC1 | – | -17.9% (inactive)
27 | CCCCN(CCC#N)c1ccc(/C=C/c2ccnc3ccccc23)cc1 | – | 0.264% (inactive)
28 | CC(=O)Oc1c2c(c3c(c1CC=C(C)C)O[C@@]14C(=CC5CC1C(C)(C)OC4(C/C=C(\C)C(=O)O)C5=O)C3=O)OC(C)(CCC=C(C)C)C=C2 (stereo partly drawn) | 55.9 µM (active) | –
29 | Oc1ccc2ccccc2c1-c1sc(Nc2ccccc2)n[n+]1-c1ccc(F)cc1 | 19 µM (active) | –
30 | COc1ccc(NC(=O)CN(C)C(=O)c2cn(-c3ccccc3)nc2-c2cccnc2)cc1 | – | -23.9% (inactive)
31 | CSc1ccc(S(=O)(=O)NCC(=O)OCC(=O)N(C)Cc2ccccc2)cc1[N+](=O)[O-] | – | -13.5% (inactive)
32 | COc1ncc2nc(-c3ccccc3)c(=O)n(Cc3cccs3)c2n1 | – | -13% (inactive)
33 | Cc1ccccc1-c1ccc2ncnc(N3CCOCC3)c2c1 | – | -19.4% (inactive)
34 | COCCOC(=O)c1c(-c2ccccc2)c(-c2ccccc2)nn(C)c1=O | – | -12.6% (inactive)
35 | Cc1ccc(C)c(NC(=O)N2CCN3CCCCC3C2)c1 (stereo not drawn) | – | -16.6% (inactive)
36 | COc1cc(NC(=O)CCNC(=O)Cn2ccc3ccccc3c2=O)cc(OC)c1OC | – | -13.5% (inactive)
37 | COc1cc(C)c2c(=O)cc(-c3ccccc3)oc2c1 | – | -3.59% (inactive)
38 | Cc1oc2cc(Br)c(O)c(Br)c2c1C(=O)c1ccccc1 | – | -20.9% (inactive)
39 | COc1ccc(-n2c(O)c(/C=N/NS(=O)(=O)c3cc(C)ccc3C)c3ccccc3c2=O)cc1OC | – | 13.6% (inactive)
40 | O=C(O)CSCC(=O)N(Cc1ccccc1)c1nc(-c2ccccc2)c(-c2ccccc2)s1 | 67.5 µM (active) | –
41 | CC(=O)c1ccccc1NC(=O)COC(=O)CSCC(=O)Nc1cc(C)on1 | – | -24.5% (inactive)
42 | COc1ccc(C(=S)N2CCOCC2)cc1OC(=O)c1ccccc1Cl | – | -16.2% (inactive)
43 | COc1ccc(C2OCC3(COC(C)=O)C(C)C=C(C)C2C3C)cc1 (stereo not drawn) | – | -17.2% (inactive)

Target: Rap guanine nucleotide exchange factor 3 (Homo sapiens) (UniProt O95398)
Test: Confirmatory qHTS for agonist of cAMP-regulated guanine nucleotide exchange factor 3 (EPAC1) (AID 1645881); also: nearly all actives have a fitted effect of over 75% in size; also: potency is read from the fitted curve at half-maximal effect;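 as to activation: EPAC1 catalysed release of BODIPY-GDP from Rap1B seen as fluorescence loss; 100% = effect of cAMP agonist control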
Settings: EPAC1 Rap1B BODIPY-GDP exchange fluorescence; series mostly up to 154 µM; activation: at the top concentration

Row | Structure (SMILES) | activation | Potency
44 | CCOc1cc(CNc2ccc(O)cc2)ccc1OCc1ccc(Cl)cc1 | 16.8% (inactive) | –
45 | COc1ccc(Br)cc1CN(C)CC(=O)Nc1c(Cl)cccc1Cl | 18.8% (inactive) | –
46 | O=C(CCn1c(=O)oc2ccccc21)N(Cc1ccccc1)c1ccccc1 | 17.6% (inactive) | –
47 | CCCCN(CCCC)c1ccc(/C=C/c2ccnc3ccccc23)cc1 | 1.96% (inactive) | –
48 | O=C1CCC(C(=O)Nc2ccccc2N2CCCC2)=NN1 | 20.5% (inactive) | –
49 | CN(C)c1ccc(/C=C/c2c3c(nc4ccccc24)CCCC3)cc1 | 14.2% (inactive) | –
50 | COc1ccc([N+](=O)[O-])cc1-c1nc2ccccc2nc1-c1ccccc1 | 14.7% (inactive) | –
51 | CN(C)c1ccc(/C=C/c2sc3ccccc3[n+]2CCCCBr)cc1 | 13.1% (inactive) | –
52 | Cc1onc(-c2ccc3c(c2)OCO3)c1-c1ccc2[nH]ccc2c1 | 17.3% (inactive) | –
53 | COCc1ccccc1C1=CC(=O)C[C@H](c2ccc(F)cc2)C1 | 21.2% (inactive) | –
54 | O=C(NCc1ccccc1F)c1ccc(CN2CC(=O)N3CCCCC3C2=O)cc1 (stereo not drawn) | 10.6% (inactive) | –
55 | O=C1CSC(c2ccc(Cl)cc2Cl)N1c1ccccn1 (stereo not drawn) | 22.2% (inactive) | –
56 | COc1ccc(C(=O)c2oc3ccccc3c2NC(=O)c2cc(=O)c3ccc(C)cc3o2)cc1Cl | 3.11% (inactive) | –
57 | Cc1ccccc1SCC(=O)Nc1cc(C(F)(F)F)ccc1N1CCOCC1 | 17.6% (inactive) | –
58 | Cc1ccc(CNc2cc(C)nc3nc(-c4ccc(C)cc4)nn23)cc1 | 21.3% (inactive) | –
59 | CC(=O)c1cccc(NC2c3ccccc3C(=O)N2Cc2ccc3c(c2)OCO3)c1 (stereo not drawn) | 18.3% (inactive) | –
60 | Nc1ncnc2c1nc(Sc1ccc(Cl)cc1)n2[C@@H]1O[C@@H]2COP(=O)(O)O[C@H]2[C@H]1O | – | 0.355 µM (active)
61 | OCCCCC#Cc1c(-c2ccsc2)sc2ccccc12 | 25.6% (inactive) | –
62 | CCOc1cc(-c2ccc(OC(=O)c3ccc(OC)cc3)c(OC)c2)cc(=O)c2c(C)oc(C)c12 | -5.09% (inactive) | –
63 | C=Nc1ccc(/C=C/c2ccnc3ccccc23)cc1 | 13.4% (inactive) | –

Row | Structure (SMILES) | activation | Potency
64 | COc1ccc(-c2nc3ccccc3n2Cc2ccccc2)cc1 | 19.4% (inactive) | –
65 | Cc1nc2c(C(=O)NCCc3ccccc3)c[nH]n2c(=O)c1Cc1ccc(F)cc1Cl | -12.5% (inactive) | –
66 | CCOc1ccccc1N1CCN(C(=O)c2cc3c(s2)CCC3)CC1 | 24.2% (inactive) | –
67 | CCCCN(CCC#N)c1ccc(/C=C/c2ccnc3ccccc23)cc1 | 11.6% (inactive) | –
68 | CC(=O)Oc1c2c(c3c(c1CC=C(C)C)O[C@@]14C(=CC5CC1C(C)(C)OC4(C/C=C(\C)C(=O)O)C5=O)C3=O)OC(C)(CCC=C(C)C)C=C2 (stereo partly drawn) | -31.6% (inactive) | –
69 | Oc1ccc2ccccc2c1-c1sc(Nc2ccccc2)n[n+]1-c1ccc(F)cc1 | -460% (inactive) | –
70 | COc1ccc(NC(=O)CN(C)C(=O)c2cn(-c3ccccc3)nc2-c2cccnc2)cc1 | 12% (inactive) | –
71 | CSc1ccc(S(=O)(=O)NCC(=O)OCC(=O)N(C)Cc2ccccc2)cc1[N+](=O)[O-] | 16.9% (inactive) | –
72 | COc1ncc2nc(-c3ccccc3)c(=O)n(Cc3cccs3)c2n1 | 4.21% (inactive) | –
73 | Cc1ccccc1-c1ccc2ncnc(N3CCOCC3)c2c1 | 5.64% (inactive) | –
74 | COCCOC(=O)c1c(-c2ccccc2)c(-c2ccccc2)nn(C)c1=O | 8.73% (inactive) | –
75 | Cc1ccc(C)c(NC(=O)N2CCN3CCCCC3C2)c1 (stereo not drawn) | 7.62% (inactive) | –
76 | COc1cc(NC(=O)CCNC(=O)Cn2ccc3ccccc3c2=O)cc(OC)c1OC | 10.8% (inactive) | –
77 | COc1cc(C)c2c(=O)cc(-c3ccccc3)oc2c1 | 7.53% (inactive) | –
78 | Cc1oc2cc(Br)c(O)c(Br)c2c1C(=O)c1ccccc1 | 29% (inactive) | –
79 | COc1ccc(-n2c(O)c(/C=N/NS(=O)(=O)c3cc(C)ccc3C)c3ccccc3c2=O)cc1OC | 24.5% (inactive) | –
80 | O=C(O)CSCC(=O)N(Cc1ccccc1)c1nc(-c2ccccc2)c(-c2ccccc2)s1 | 1.66% (inactive) | –
81 | CC(=O)c1ccccc1NC(=O)COC(=O)CSCC(=O)Nc1cc(C)on1 | 7.48% (inactive) | –
82 | COc1ccc(C(=S)N2CCOCC2)cc1OC(=O)c1ccccc1Cl | 17.6% (inactive) | –
83 | COc1ccc(C2OCC3(COC(C)=O)C(C)C=C(C)C2C3C)cc1 (stereo not drawn) | -0.261% (inactive) | –

Source: PubChem BioAssay (NCATS)
